This note sets out measurements from PubChem BioAssay AID488932 (Broad Institute, 2010).

Potency and affinity values are given separately. Unmarked numbers belong to inactive results.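 The calls were made as follows: active = growth signal falls, with fitted half-maximal dose at most ten times the top valid dose; inconclusive = flat curve with a partial drop, or a poorly fitting curve; inactive = the rest, including compounds that raise signal.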

The nature of this assay: single-agent toxicity toward C. albicans – CaCi-2 strain, no fluconazole, dry powder, set 4, counter-screen for reversing antifungal drug resistance, dose response (AID 488932). As to conditions: C. albicans CaCi-2 (fluconazole-resistant clinical isolate) growth, Alamar Blue, 48 h; series mostly up to 26 µM; activity change, negative = inhibition: at the top concentration. A general note: Counterscreens check selectivity or assay interference.
Turning to `O=C(c1ccc(Cl)cc1)N1CCN(c2nc3ccccc3o2)CC1`, the “activity change, negative = inhibition” value was 16.5%.
Under `O=C(c1ccc(Cl)cc1)N1CCN(c2cc(C(F)(F)F)nc3ccccc23)CC1` stands 33%.
For the compound `O=C(c1ccc(Cl)cc1)N1CCN(c2ccnc3ccccc23)CC1`, the “activity change, negative = inhibition” value is 35.2%.
With `Cc1cc(N2CCN(C(=O)c3ccc(Cl)cc3)CC2)c2ccc(F)cc2n1`, the “activity change, negative = inhibition” value is 28.9%.
Under `O=C(c1cccc(Cl)c1)N1CCN(c2ccnc3cc(Cl)ccc23)CC1` stands 9.72%; under `O=C(c1ccc(Cl)cc1)C1CCN(c2ccnc3cc(Cl)ccc23)CC1`, 18.3%; under `O=C(C1CCC1)N1CCN(c2ccnc3cc(Cl)ccc23)CC1`, 58.1%.
For `O=C(c1ccc(Cl)cc1)N1CCN(c2ccc(Cl)cc2)CC1` the value was -5.99%.
For `CCCC(=O)N1CCN(c2ccnc3cc(Cl)ccc23)CC1` the value was 37%.
Turning to `Clc1ccc2c(N3CCNCC3)ccnc2c1`, the “activity change, negative = inhibition” value is 9.3%.
Under `O=C(c1ccccc1)N1CCN(c2ccnc3cc(Cl)ccc23)CC1` stands 29.6%; under `O=C(c1ccc(Cl)cc1)N1CCN(c2nc3ccccc3s2)CC1`, 15%; under `O=C(c1ccc(Cl)cc1)N1CCN(c2cccc(C(F)(F)F)n2)CC1`, 20.3%.
Take `COc1ccc(C(=O)N2CCN(c3ccnc4cc(Cl)ccc34)CC2)cc1`: the “activity change, negative = inhibition” value was 30.7%.
Under `O=C(c1ccc(Cl)cc1)N1CCCN(c2ccnc3cc(Cl)ccc23)CC1` stands 70.2%; under `O=C(c1ccc(Cl)cc1)N1CCN(c2ccncc2)CC1`, 9.56%; under `CCCCNC(=O)N1CCN(c2ccnc3cc(Cl)ccc23)CC1`, 28.2%.
For `Cc1cccc(N2CCN(C(=O)c3ccc(Cl)cc3)CC2)n1` the value was 61.1%.
Turning to `COc1ccc2c(N3CCN(C(=O)c4ccc(Cl)cc4)CC3)ccnc2c1`, the “activity change, negative = inhibition” value is 13.6%.
